# The list is not random: actives were taken first. Their share in the collection is about 3.6%.
# Anthrax LF inh2 = Bacillus anthracis LF protease inhibitors, primary screen, biochemical, multiplex microsphere, MLPCN library; Lethal factor (Bacillus anthracis), P15917; multiplex microsphere protease cleavage assay; inhibition, % at 10 µM; hit rate 0.12% among 360,000; AID 588501, 2011; note: plate controls were buffer without enzyme for full effect and enzyme alone for no effect
# Target sequence (P15917 whole entry, looked up): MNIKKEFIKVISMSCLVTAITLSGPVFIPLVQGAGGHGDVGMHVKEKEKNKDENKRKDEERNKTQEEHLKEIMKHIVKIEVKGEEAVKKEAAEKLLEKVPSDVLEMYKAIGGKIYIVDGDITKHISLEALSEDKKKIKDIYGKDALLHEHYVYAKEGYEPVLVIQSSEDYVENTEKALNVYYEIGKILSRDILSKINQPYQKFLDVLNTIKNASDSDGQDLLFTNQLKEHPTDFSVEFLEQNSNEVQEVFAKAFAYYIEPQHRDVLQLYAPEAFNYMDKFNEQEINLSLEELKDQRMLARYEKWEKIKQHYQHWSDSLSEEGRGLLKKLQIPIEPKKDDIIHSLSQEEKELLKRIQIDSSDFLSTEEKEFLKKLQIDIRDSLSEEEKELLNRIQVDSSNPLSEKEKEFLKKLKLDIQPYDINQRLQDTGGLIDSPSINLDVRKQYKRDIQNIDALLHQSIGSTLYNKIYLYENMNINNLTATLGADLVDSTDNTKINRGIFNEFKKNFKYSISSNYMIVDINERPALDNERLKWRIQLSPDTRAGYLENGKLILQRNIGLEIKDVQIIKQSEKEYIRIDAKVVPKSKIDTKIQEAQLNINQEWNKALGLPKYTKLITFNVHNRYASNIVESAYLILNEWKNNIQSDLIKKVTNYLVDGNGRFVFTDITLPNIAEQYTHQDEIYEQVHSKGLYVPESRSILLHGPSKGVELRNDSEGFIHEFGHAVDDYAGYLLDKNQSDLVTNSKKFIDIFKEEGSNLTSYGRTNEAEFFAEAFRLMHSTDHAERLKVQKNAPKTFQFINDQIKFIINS
# Bead autofluor = flagged as autofluorescent in microsphere protease counterscreen; hit rate 3.1% among 360,000; compound autofluorescence counterscreen, microsphere flow cytometry; hits give high values; fluorescence intensity (test concentration not listed); AID 624483; in the data active = fluorescence intensity above about 16000; inconclusive = no clear call, values can overlap the other calls
# BoNT A protease = BoNT/A light chain protease inhibitors, primary screen, biochemical, flow cytometry, MLPCN library; Botulinum neurotoxin type A light chain protease (Clostridium botulinum A str. ATCC 3502); multiplex microsphere protease substrate cleavage; inhibition, % at 10 µM; hit rate 0.17% among 360,000; AID 588499, 2011; note: plate controls were buffer without enzyme for full effect and enzyme alone for no effect
# BoNT-F LC inh = BoNT/F light chain protease inhibitors, primary screen, biochemical, flow cytometry, MLPCN library. Botulinum neurotoxin type F light chain protease (Clostridium botulinum). Multiplex microsphere protease cleavage assay. inhibition, % at 10 µM. hit rate 0.22% among 360,000; in the data active = inhibition above about 35%, passing the limit was not always enough; inconclusive = no clear call, values can overlap the other calls; note: plate controls were buffer without enzyme for full effect and enzyme alone for no effect
# MazEF act = activators of E. coli MazEF toxin-antitoxin RNase, primary screen, biochemical, fluorescence, uHTS; FAM/BHQ RNA-DNA oligo cleavage fluorescence, 5 h; hit rate 0.32% among 350,000; activation, % at 20 µM; in the data active = activation above about 50%
# Active calls of the source: *; u = inconclusive; x = not tested or not shown; + = active, no number; ! = not confirmed by another sample. Cut-off read from the data, not from the text of the source, unless noted: active = inhibition above about 30%; inconclusive = no clear call, values can overlap the other calls; inactive = below that.
SMILES,Anthrax LF inh2,Bead autofluor,BoNT A protease,BoNT-F LC inh,MazEF act
Cn1cnc([N+](=O)[O-])c1Sc1ncccc1N,-1,22024*,-1,-2,-9
C=CCOC(=O)C1=C(C)NC(=S)NC1/C=C/c1ccccc1 (stereo not given),0,18190*,-5,-10,-1
Nc1c(C(=O)NC23CC4CC(CC(C4)C2)C3)sc2nc3c(c(C(F)(F)F)c12)CCC3,-2,24363*,u,-3,0
COc1ccc(Cl)cc1Nc1nc(N)nc(C(F)(F)F)n1,-6,12088,-2,-12,-2
Cc1nn(C(C)c2n[nH]c(=S)n2-c2ccc(F)cc2)c(C)c1[N+](=O)[O-] (stereo not given),-2,17161*,-3,-6,-4
CC1CCCN(C(=O)COC(=O)C2=COCCO2)C1 (stereo not given),-2,3769,0,-1,-2
O=C(Nc1cccc(Cl)c1)c1cnn2cccnc12,-3,23465*,u,2,4
CCN(CC)C(=O)CC(c1ccccc1)c1ccco1 (stereo not given),-5,24247*,-1,-3,-5
CCNc1nc(NCC)n2c(SCC(=O)Nc3ccccc3[N+](=O)[O-])nnc2n1,0,2059,0,11,4
CCCOc1ccc(C2C(=O)N(C3CCCCC3)CC(=O)N2CCCOCC)cc1OC (stereo not given),-4,22919*,1,-1,2
O=c1[nH]nnc2c1cnn2-c1ccccc1,-5,4466,0,-2,6
O=C(C[C@@H]1C/C=C\C[C@H](NC(=O)OCC2c3ccccc3-c3ccccc32)C(=O)OC[C@H]2CCCN2C1=O)NCCO,2,4151,0,-6,15
COc1ccc(C(=O)NCC(=O)N2CCCCC2)cc1OC,-1,3383,0,1,1
COc1ccccc1NC(=O)C(C)Sc1nccn1C (stereo not given),1,3002,1,8,2
CCOc1ccc(NC(=O)CC2C(=O)N(c3ccccc3)C(=S)N2Cc2ccccn2)cc1 (stereo not given),-2,9610,-1,-5,2
OC1(c2ccc(F)cc2)CCNC1 (stereo not given),-1,23064*,0,-1,9
CCCCN1C2=NCCCN2c2ccccc21,-3,10731,-1,-9,6
O=C(NCC(c1ccco1)N1CCCCC1)c1cccc(S(=O)(=O)Nc2ccc(F)cc2)c1 (stereo not given),-2,5931,-2,-6,6
Cc1cccc(OCCCc2c(C)n[nH]c2C)c1,0,22053*,u,1,2
Cc1ccc(S(=O)(=O)N2C[C@H]3[C@H]4C(=O)N(c5ccccc5)C(=O)[C@H]4C[C@H](OC(=O)NC4CC4)[C@@]3(O)C2)cc1,-1,3998,0,-1,1
CCC(C)NCCOCCOc1ccccc1-c1ccccc1 (stereo not given),-5,23087*,0,-5,7
Cc1cccc(-c2nnc3sc(-c4ccccc4)nn23)c1,-3,9581,1,8,36
N#Cc1c2n(c3c(=O)n(Cc4ccc(Cl)cc4)cnc13)CCCCC2,0,3595,1,-4,-7
COc1ccc(N(CC(=O)Nc2ccc(OC)c(Cl)c2)S(=O)(=O)c2c(C)noc2C)cc1,-11,20070*,2,2,6
CC1(C)Cc2c(C#N)c(NCCN3CCOCC3)nc(-c3ccco3)c2CO1,-6,21315*,2,1,7
SMILES,Anthrax LF inh2,Bead autofluor,BoNT A protease,BoNT-F LC inh,MazEF act
O=C(Nc1nnc(SCc2ccccn2)s1)C1CC(=O)N(c2ccc(F)cc2)C1 (stereo not given),1,5889,0,-10,-7
CC1(C(=O)NS(=O)(=O)c2cccc(Cl)c2)CCN1C(=O)CCc1cccs1 (stereo not given),-9,3814,0,-2,x
C[C@@H](c1ccccc1)N1C[C@H](COCc2ccccc2)Oc2cc(N3CC[C@@H](O)C3)ccc2S1(=O)=O,3,5575,0,4,x
CN1CCN(C(=O)c2cc3c(c(-c4cccc(-c5cccnc5)c4)n2)[C@@H](CCO)N(C(=O)CC2CC2)C3)CC1,5,6324,0,3,x
CCOc1ccc(S(=O)(=O)N2CCCCC2)cc1NC(=O)Cc1cccs1,2,5596,-4,4,-5
CN(C)c1ccc(-c2noc(C3CCN(S(=O)(=O)c4cccc(Cl)c4)CC3)n2)cc1,-6,17481*,u,-11,-3
CC(C)CNC(=O)C1C2C=CC(C2)C1C(=O)O (stereo not given),3,20356*,u,-2,7
O=C(NC(Cc1ccccc1)C(=O)O)c1ccc(S(=O)(=O)N2CCOCC2)cc1 (stereo not given),-1,19429*,0,-1,0
CCc1cc(-c2n[nH]c(C)c2Oc2ccc(C(C)C)cc2)c(O)cc1O,-5,22495*,u,-17,-6
CCOC(=O)c1c(-c2ccccc2)nc2ccc(C)cn12,2,19967*,u,0,3
Cc1ccccc1Cc1c(C)nc2c(C(=O)NCc3ccco3)cnn2c1C,-4,17104*,-4,-5,-7
OC(c1ccccc1)(c1nc(-c2ccc3c(c2)OCO3)cs1)C(F)(F)F (stereo not given),-3,3181,0,2,x
COCCN(C(=O)c1cc(CN2C(=O)c3ccccc3C2=O)ccc1OC)c1c(N)n(CC(C)C)c(=O)[nH]c1=O,8,3704,0,11,4
O=C(COc1ccc(Br)cc1)NN1C(=O)c2ccccc2C1=O,x,x,x,x,442*
O=C(NCCCNCc1ccccc1)c1ccccn1,2,24330*!,0,-9,0
Cc1ccc(N=Cc2nc(/C=C/c3cccc([N+](=O)[O-])c3)oc2O)cc1,9,22530*,u,5,21
Cc1ccc(CNc2ncnc3c2cnn3-c2ccccc2)cc1,1,16965*,-2,-1,-3
Cn1c(=O)[nH]c(=O)c2c1nc(Br)n2CCSc1nnnn1-c1ccccc1,-2,11588,-2,-6,4
COc1cccc2cc(C(=O)CC3(O)C(=O)N(Cc4ccccc4)c4ccccc43)c(=O)oc12 (stereo not given),-3,20419*,0,-1,6
COc1ccccc1NS(=O)(=O)c1cccc(C(=O)NCC(c2ccccc2OC)N2CCCC2)c1 (stereo not given),0,20056*,1,8,1
COc1ccc(S(=O)(=O)NC(=O)C2(C)CCN2C(=O)Cc2ccccc2)cc1OC (stereo not given),-1,3815,0,-8,x
CCOc1ccc(-c2nn(-c3ccccc3)cc2/C=C2\SC(=S)N(Cc3ccco3)C2=O)cc1,14,2009,37*,6,-41

# Assay outcomes from PubChem BioAssay.
